Assay outcomes: PubChem BioAssay, The Scripps Research Institute Molecular Screening Center
Most compounds without a hit are left out; they make up all but 3.4% or so of the library.
TEAD-YAP block – TEAD-YAP interaction inhibition, primary screen, TEAD-YAP interaction inhibitor project, luminescence, HEK-TIYL cells; 640,000 tested, 1.4% active; AID 1259422, 2018; TEAD-Gal4/YAP UAS-luciferase luminescence; inhibition, % at 9.12 µM; in the data active means inhibition above about 32%
MITF primary – MITF inhibitors, primary screen, biochemical, AlphaScreen, human. Microphthalmia-associated transcription factor (Homo sapiens), O75030. AlphaScreen MITF homodimerization, bead proximity signal. inhibition, % at 2.6 µM. 650,000 tested, 0.91% active. AID 1259374, 2018; in the data active means inhibition above about 50%
FBW7 activator – FBW7 E3 ligase activators, primary screen, biochemical, AlphaScreen, human. normalized activity (activation), % at 26.1 µM. 650,000 tested, 0.13% active. AlphaScreen FBW7–phospho-cyclin E peptide binding, activator screen. AID 1259310, 2017; in the data active means normalized activity above about 1.9%;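 further: purified mutant Fbw7 with reduced substrate affinity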
Target sequence (Q969H0 whole entry, looked up): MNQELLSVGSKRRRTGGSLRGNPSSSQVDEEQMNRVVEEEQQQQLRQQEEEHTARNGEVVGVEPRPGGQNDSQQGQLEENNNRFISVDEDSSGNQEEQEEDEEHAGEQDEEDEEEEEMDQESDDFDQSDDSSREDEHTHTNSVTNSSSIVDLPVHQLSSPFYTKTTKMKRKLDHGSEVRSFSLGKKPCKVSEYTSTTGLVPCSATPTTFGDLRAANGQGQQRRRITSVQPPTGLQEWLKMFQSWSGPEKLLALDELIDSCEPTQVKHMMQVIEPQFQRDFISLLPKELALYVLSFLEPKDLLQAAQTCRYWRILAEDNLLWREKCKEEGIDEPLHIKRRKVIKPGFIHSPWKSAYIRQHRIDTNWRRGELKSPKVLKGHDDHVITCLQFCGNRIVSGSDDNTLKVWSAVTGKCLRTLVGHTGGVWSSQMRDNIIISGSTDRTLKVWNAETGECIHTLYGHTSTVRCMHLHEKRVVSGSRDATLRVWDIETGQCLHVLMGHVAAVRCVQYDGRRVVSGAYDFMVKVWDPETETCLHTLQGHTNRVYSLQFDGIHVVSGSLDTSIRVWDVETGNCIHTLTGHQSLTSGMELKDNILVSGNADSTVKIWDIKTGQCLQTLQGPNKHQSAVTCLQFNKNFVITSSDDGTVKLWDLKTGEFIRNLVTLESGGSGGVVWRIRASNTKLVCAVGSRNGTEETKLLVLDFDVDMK
GPR151 activ – activators of human GPR151, primary screen, cell-based, PathHunter beta-arrestin, luminescence; G-protein coupled receptor 151 (Homo sapiens), Q8TDV0; PathHunter beta-arrestin GPR151 cells; activation, % at 11.2 µM; 650,000 tested, 1% active; in the data active means activation above about 4.9%
Each line names hits and unclear results; the compound was inactive in the other large screens.

COc1cc(/C=C2\SC(NC(C)=O)=NC2=O)cc(OC)c1OC	none
COc1cccc(-n2c(SCC(=O)Nc3nccs3)nnc2-c2cccnc2)c1	none
O=C(NC(Cc1ccccc1)C(=O)OCC(=O)c1ccccc1)OCc1ccccc1 (stereo not drawn)	none
O=C(Nc1ccc(Cl)cc1)C1c2cccc[n+]2CC(=O)N1c1ccc(O)cc1 (stereo not drawn)	none
Clc1ccc(OCCCN2CCNCC2)c(Br)c1	none
CCOc1ccc(S(=O)(=O)N2c3ccc(F)cc3CCC2C)c2cccnc12 (stereo not drawn)	TEAD-YAP block 50
O=C(NCc1cccnc1)/C(=C\c1ccc(Br)cc1)S(=O)(=O)c1ccccc1	TEAD-YAP block 86
COc1cc(Nc2nc(-c3cccc(C(C)=O)c3)nc3nc[nH]c23)cc(OC)c1OC	FBW7 activator 1.9
CCc1ccc(/C=N/NC(=O)c2ccccn2)cc1	none
CCOC(=O)Cn1c(C)c(Sc2ccccc2)c2ccccc21	none
CNC(=O)c1ccccc1Nc1cc(Nc2ccc(C(=O)N3CC[C@H](O)C3)cc2OC)ncc1C(F)(F)F	TEAD-YAP block 33
COc1ccc(CNCc2cc(OC)c(OC)c(OC)c2)cc1C	MITF primary 51
Oc1c(C(c2ccc(C(F)(F)F)cc2)N2CCOCC2)ccc2cccnc12 (stereo not drawn)	TEAD-YAP block 82
COc1ccc(/C=C2/C(=O)NC(=O)N(Cc3ccco3)C2=O)cc1C	MITF primary 58.8
Oc1c(C(c2cccs2)N2CCOCC2)cc(Cl)c2cccnc12 (stereo not drawn)	TEAD-YAP block 57
O=C1c2cccc3cccc(c23)C(=O)N1CCN1CCCCC1	TEAD-YAP block 68
Cc1nnc(SC(=O)N2c3ccccc3Sc3ccccc32)s1	TEAD-YAP block 60.6
COc1ccc(CN2CCN(CCCc3ccccc3)C(CCO)C2)c(O)c1 (stereo not drawn)	none
O=C(NCC1CCC2(CCN(C(=O)c3ccoc3)CC2)O1)c1ccccc1C(F)(F)F (stereo not drawn)	none
Cc1ccc(-c2cnc3ccc(NC4CCC(O)CC4)nn23)cc1C (stereo not drawn)	none
Cc1nn(C)c(C)c1-c1nc(NC2CCN(Cc3ccccc3)CC2)c2ncn(C(C)C)c2n1	TEAD-YAP block 72
CCC(=O)N1CCCc2ccc(NS(=O)(=O)c3ccc(Cl)cc3)cc21	none
COc1ccccc1NC(=O)C1=C(C)NC(SCC(=O)Nc2ccccc2)=C(C#N)C1c1ccco1 (stereo not drawn)	none
Cc1ccccc1OCc1nc2ccc(-c3cn[nH]c3)cc2c(=O)[nH]1	TEAD-YAP block 33
CC(C)C(OC(=O)c1ccco1)C(=O)NCc1ccccc1 (stereo not drawn)	TEAD-YAP block 59.1
CC(C)N(CCNc1nc(-c2ccc(N3CCN(C)CC3)cc2)nc2c1ncn2C(C)C)C(C)C	TEAD-YAP block 39
O=C(N[C@@H]1CCN(C(=O)c2cnccc2Nc2ccc(Cl)c(F)c2)C1)[C@H](O)c1ccccc1Cl	none
c1ccc(-n2cnc3c(NCCN4CCOCC4)nc(-c4ccc(N5CCOCC5)nc4)nc32)cc1	TEAD-YAP block 59
Cc1cc2nc3cc(N)c(C)cc3cc2cc1N	TEAD-YAP block 72.5
Cc1c(CNCCc2ccccc2)c(C(=O)O)c(C)n1Cc1c(F)cccc1Cl	none
COc1cc(/C=C2/C(=O)ON=C2c2ccccc2)cc(OC)c1OC	MITF primary 56.4
COc1ccc(Nc2nccc(-c3cncc(N4CCOCC4)c3)n2)cc1OC	TEAD-YAP block 47
COc1ccc(NC(=O)CN2C(=O)CCSc3ccccc32)c(OC)c1	none
CN(C)c1ccc(/C=N\NC(=O)c2cc(N)ccc2O)cc1	MITF primary 64.2
Cc1cc(C)c[n+](C(C)C(=O)c2ccc(-c3ccccc3)cc2)c1 (stereo not drawn)	TEAD-YAP block 72
CCC(=O)NC(c1cccs1)c1cc(Cl)c2cccnc2c1O (stereo not drawn)	none
CCOc1ccc(NC(=O)c2ccc(NCCCN(CC)c3cccc(C)c3)c([N+](=O)[O-])c2)cc1	none
COc1ccc2oc(=O)c(C(=O)Nc3cc(C)ccn3)cc2c1	TEAD-YAP block 33.9
O=C1c2cccnc2C(=O)N1Cc1ccc(S(=O)(=O)Nc2ccc(F)cc2)s1	none
O=C(Nc1ccccc1)/C(=C\c1ccco1)NC(=O)c1ccccc1Cl	none
CN(C)c1ccc(Nc2nc(-c3ccccc3)cs2)cc1	TEAD-YAP block 43
CCOC(=O)c1sc2nccc(N(C)C)c2c1N	none
Cc1ccccc1CN1CCN(Cc2cccc3ccccc23)CC1	MITF primary 79
Cc1ccc(Nc2cc(C)nn2-c2nc(C)cc(C)n2)cc1	none
Cn1c(=O)c2ncn(CC(=O)N/N=C/c3cc(Br)ccc3O)c2n(C)c1=O	MITF primary 63
COc1ccccc1NC(=O)CSc1nc2cc3c(cc2cc1C#N)OCO3	none
CCN(C(=O)CCl)c1cccc2ccccc12	TEAD-YAP block 67.5
Cc1c(C(=O)Nc2cccc(C(=O)O)c2)cccc1[N+](=O)[O-]	FBW7 activator 3.5
COc1cccc(-c2nc(C=Nc3ccc4ccccc4c3)c(O)o2)c1	none
Nc1nc(C2CC2)c(Sc2sc(N)nc2C2CC2)s1	TEAD-YAP block 35
COc1ccc(/C=C/C(=O)N2c3ccc(OC)cc3C(C)=CC2(C)C)cc1	none
O=C1NC(=S)N/C1=C/c1ccc2c(c1)OCO2	TEAD-YAP block 36.0
CC(C)n1cnc2c(NCc3nc4ccccc4[nH]3)nc(-c3cccc(N)c3)nc21	TEAD-YAP block 84
OCCCNc1ccc2ncc(-c3ccc(F)cc3)n2n1	TEAD-YAP block 53.6
Cn1ccnc1C1(O)CCN(C(=O)NC2CCCCC2)CC1	none
O=C(N/N=C/c1ccc(O)cc1O)c1cccc(NC(=O)c2ccccc2F)c1	TEAD-YAP block 40.0
CCCCn1c(CNC(=O)c2cccc(OC)c2)nnc1SCC(=O)Nc1sc(C(=O)OCC)c(C)c1C(=O)OCC	none
Cc1ccc2cc3c(N)c(C(=O)Nc4nc(C)c(C)s4)sc3nc2c1	none
Cc1nc2c(C)cccc2c2c1CC(CBr)O2 (stereo not drawn)	none
O=C1CCCN1CCCNc1nc(Nc2ccc3ncccc3c2)nc2c1ncn2-c1ccsc1	TEAD-YAP block 52
COc1cc(OC)c(S(=O)(=O)Nc2ccc3c(c2)OCCO3)cc1NC(C)=O	TEAD-YAP block 35
OCC1(CCOc2ccccc2)CCN(Cc2nc3ccccc3[nH]2)CC1	none
O=C(CN1C(=O)c2ccc([N+](=O)[O-])cc2C1=O)Nc1ccc(Cl)cc1[N+](=O)[O-]	none
CCOc1cccc2c1OC(c1ccc(OC)cc1)N1N=C(c3ccc(C)o3)CC21 (stereo not drawn)	none
Cc1ccc(CC(=O)Nc2nc3c(s2)CCCC3)cc1	none
COc1ccc(C(=O)OCc2cccc([N+](=O)[O-])c2)cc1	none
Nc1c(C(=O)Nc2nccs2)sc2nc3c(cc12)CCC3	TEAD-YAP block 56
O=C(NCC(c1cccs1)N1CCOCC1)Nc1ccc(Cl)cc1 (stereo not drawn)	none
COc1ccc(-c2cnc3c(Nc4ccc(N5CCOCC5)cc4)nccn23)cc1OC	none
CCC(C)NC(=O)c1ccccc1NC(=O)CN(c1cccc([N+](=O)[O-])c1)S(C)(=O)=O (stereo not drawn)	none
